Laboratory results published in PubChem BioAssay (EPA / NIEHS).
Active and inactive are the calls of the source. How the source made its calls: active means hit-call score of the fitted dose curve at least 0.9, where 1 is the maximum; inactive means score below 0.9.

Experiments:
Settings in all cases: mRNA level, 48 h; actives raise or lower the signal
[1] = read-out: Fatty acid synthase (Homo sapiens) (UniProt P49327); assay: LTEA_HepaRG_FASN: Life Technologies and Expression Analysis (LTEA) Assay for Fatty Acid Synthase (FASN) using HepaRG (AID 2283448)
Procedure, shortened: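 Differentiated HepaRG cells in serum-free induction medium exposed 48 h in duplicate to eight half-log concentrations, top 100 uM, 0.5% DMSO. FASN mRNA by qRT-PCR normalised to ACTB, GAPDH, POLR2A; bidirectional fit versus DMSO.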

[2] = read-out: Cyclin D2 (CCND2), CCND2 (gene 894); assay: LTEA_HepaRG_CCND2: Life Technologies and Expression Analysis (LTEA) Assay for Cyclin D2 (CCND2) using HepaRG (AID 2283449);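 further: CCND2 transcript measured by TaqMan qRT-PCR and normalised to three housekeeping genes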
Procedure, shortened: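 Chemicals in 0.5% DMSO, eight half-log concentrations from 100 uM top, were applied in duplicate for 48 h to human HepaRG cells in serum-free induction medium. CCND2 mRNA by TaqMan qRT-PCR, normalised to ACTB/GAPDH/POLR2A; bidirectional fit versus DMSO.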

[3] = read-out: Cyclin Dependent Kinase Inhibitor 1A (CDKN1A), CDKN1A (gene 1026); assay: LTEA_HepaRG_CDKN1A: Life Technologies and Expression Analysis (LTEA) Assay for Cyclin Dependent Kinase Inhibitor 1A (CDKN1A) using HepaRG (AID 2283450)
Procedure, shortened: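 Gain or loss of CDKN1A transcript is scored by bidirectional fitting against 0.5% DMSO vehicle. Human HepaRG cultures receive chemicals for 48 h across an 8-point series peaking at 100 uM; expression comes from qRT-PCR.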

[4] = read-out: Cyclin D1 (CCND1), CCND1 (gene 595); assay: LTEA_HepaRG_CCND1: Life Technologies and Expression Analysis (LTEA) Assay for Cyclin D1 (CCND1) using HepaRG (AID 2283451);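 on AC50: TaqMan qRT-PCR transcript level normalised to ACTB GAPDH and POLR2A housekeeping genes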
Procedure, shortened: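 Expression change is measured by qRT-PCR in HepaRG cells after 48 h treatment across eight concentrations topping at 100 uM, with duplicate wells and DMSO (0.5%) serving as baseline for bidirectional fitting.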

[5] = read-out: catalase (CAT), CAT (gene 847); assay: LTEA_HepaRG_CAT: Life Technologies and Expression Analysis (LTEA) Assay for catalase (CAT) using HepaRG (AID 2283452);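 on AC50: TaqMan qRT-PCR signal normalized to ACTB GAPDH and POLR2A housekeeping genes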
Procedure, shortened: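 HepaRG cells in serum-free induction medium, 0.5% DMSO vehicle, exposed 48 h in duplicate over 8 half-log concentrations from 100 uM. CAT mRNA measured by qRT-PCR, normalized to ACTB, GAPDH, POLR2A; bidirectional fit versus DMSO.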

[6] = read-out: flavin-containing dimethylaniline monooxygenases 3 (FMO3), FMO3 (gene 2328); assay: LTEA_HepaRG_FMO3: Life Technologies and Expression Analysis (LTEA) Assay for flavin-containing dimethylaniline monooxygenases 3 (FMO3) using HepaRG (AID 2283453)
Procedure, shortened: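 Differentiated HepaRG cells in serum-free induction medium, exposed 48 h in duplicate to 8 half-log concentrations up to 100 uM in 0.5% DMSO. FMO3 mRNA by qRT-PCR, normalized to ACTB, GAPDH, POLR2A; bidirectional fit vs DMSO.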

[7] = read-out: Cytochrome P450 (CYP1A1), CYP1A1 (gene 1543); assay: LTEA_HepaRG_CYP1A1: Life Technologies and Expression Analysis (LTEA) Assay for Cytochrome P450 (CYP1A1) using HepaRG (AID 2283454)
Procedure, shortened: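 Using HepaRG cultures with 0.5% DMSO as vehicle, eight-concentration exposures (max 100 uM) lasted 48 h. Transcript levels were measured by TaqMan qRT-PCR and normalized to ACTB, GAPDH and POLR2A.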

[8] = read-out: CFLAR gene, CFLAR (gene 8837); assay: LTEA_HepaRG_CFLAR: Life Technologies and Expression Analysis (LTEA) Assay for CFLAR gene using HepaRG (AID 2283455)
Procedure, shortened: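 Differentiated HepaRG cells in serum-free induction medium were exposed 48 h in duplicate to eight half-log concentrations up to 100 uM in 0.5% DMSO; mRNA measured by TaqMan qRT-PCR, normalized to ACTB, GAPDH, POLR2A; bidirectional fitting versus DMSO.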

[9] = read-out: Forkhead box O1 (FOXO1), FOXO1 (gene 2308); assay: LTEA_HepaRG_FOXO1: Life Technologies and Expression Analysis (LTEA) Assay for Forkhead box O1 (FOXO1) using HepaRG (AID 2283456)
Procedure, shortened: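 Differentiated HepaRG cells, in serum-free induction medium with 0.5% DMSO, exposed 48 h in duplicate to 8-point half-log series from 100 uM. FOXO1 mRNA measured by TaqMan qRT-PCR, normalized to ACTB, GAPDH, POLR2A; bidirectional fit versus DMSO.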

[10] = read-out: growth arrest and DNA damage 45 (GADD45A), GADD45A (gene 1647); assay: LTEA_HepaRG_GADD45A: Life Technologies and Expression Analysis (LTEA) Assay for growth arrest and DNA damage 45 (GADD45A) using HepaRG (AID 2283458)
Procedure, shortened: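 Differentiated HepaRG cells exposed 48 h in serum-free induction medium to 8 concentrations, top 100 uM in half-log steps, 0.5% DMSO. GADD45A mRNA quantified by qRT-PCR, normalized to ACTB, GAPDH and POLR2A; bidirectional fit versus DMSO.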

[11] = read-out: Forkhead box O3 (FOXO3), FOXO3 (gene 2309); assay: LTEA_HepaRG_FOXO3: Life Technologies and Expression Analysis (LTEA) Assay for Forkhead box O3 (FOXO3) using HepaRG (AID 2283459)
Procedure, shortened: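 Differentiated human HepaRG cells, 48 h post-plating, exposed in duplicate for 48 h in serum-free induction medium; 8-point half-log series from 100 uM in 0.5% DMSO. FOXO3 mRNA by TaqMan qRT-PCR, normalized to ACTB/GAPDH/POLR2A; bidirectional fit versus DMSO.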

[12] = read-out: ABC Transporter (ABCB1), ABCB1 (gene 5243); assay: LTEA_HepaRG_ABCB1: Life Technologies and Expression Analysis (LTEA) Assay for ABC Transporter (ABCB1) using HepaRG (AID 2283460)
Procedure, shortened: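 HepaRG cells exposed in duplicate for 48 h in serum-free induction medium to eight half-log concentrations up to 100 uM in 0.5% DMSO. ABCB1 mRNA quantified by qRT-PCR, normalised to ACTB, GAPDH and POLR2A; fitted bidirectionally versus DMSO.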

[13] = read-out: growth arrest and DNA damage 45 (GADD45B), GADD45B (gene 4616); assay: LTEA_HepaRG_GADD45B: Life Technologies and Expression Analysis (LTEA) Assay for growth arrest and DNA damage 45 (GADD45B) using HepaRG (AID 2283461)
Procedure, shortened: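 Human HepaRG monolayers receive chemicals for 48 h at eight half-log concentrations, highest 100 uM, in 0.5% DMSO. Expression is measured by TaqMan qRT-PCR and normalized to ACTB, GAPDH and POLR2A.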

[14] = read-out: ABC Transporter (ABCC3), ABCC3 (gene 8714); assay: LTEA_HepaRG_ABCC3: Life Technologies and Expression Analysis (LTEA) Assay for ABC Transporter (ABCC3) using HepaRG (AID 2283462)
Procedure, shortened: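 Transcriptional change of ABCC3 in HepaRG after 48 h treatment, determined by qRT-PCR normalized to endogenous controls. Concentrations spanned eight half-log steps to 100 uM in 0.5% DMSO.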

[15] = read-out: ABC Transporter (ABCB11), ABCB11 (gene 8647); assay: LTEA_HepaRG_ABCB11: Life Technologies and Expression Analysis (LTEA) Assay for ABC Transporter (ABCB11) using HepaRG (AID 2283463)
Procedure, shortened: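 Differentiated human HepaRG cells in serum-free induction medium, dosed in duplicate for 48 h. Eight-point half-log series from 100 uM in 0.5% DMSO; ABCB11 mRNA by qRT-PCR, normalized to ACTB, GAPDH, POLR2A, fitted bidirectionally versus DMSO.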

[16] = read-out: ABC Transporter (ABCC2), ABCC2 (gene 1244); assay: LTEA_HepaRG_ABCC2: Life Technologies and Expression Analysis (LTEA) Assay for ABC Transporter (ABCC2) using HepaRG (AID 2283464)
Procedure, shortened: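 After plating and 48 h culture, HepaRG medium is replaced with serum-free induction medium and chemicals are added (8 concentrations, max 100 uM, 0.5% DMSO) for 48 h. Total RNA then undergoes qRT-PCR for ABCC2 with housekeeping normalization.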

[17] = read-out: Broad substrate specificity ATP-binding cassette transporter ABCG2 (Homo sapiens) (UniProt Q9UNQ0); assay: LTEA_HepaRG_ABCG2: Life Technologies and Expression Analysis (LTEA) Assay for ABC Transporter (ABCG2) using HepaRG (AID 2283465)
Procedure, shortened: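 Differentiated HepaRG cells were exposed for 48 h in serum-free induction medium to 8 half-log concentrations, top 100 uM, in 0.5% DMSO. ABCG2 mRNA was measured by qRT-PCR, normalized to ACTB, GAPDH and POLR2A, with bidirectional fitting versus DMSO.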

[18] = read-out: ATP-citrate lyase (ACLY), ACLY (gene 47); assay: LTEA_HepaRG_ACLY: Life Technologies and Expression Analysis (LTEA) Assay for ATP-citrate lyase (ACLY) using HepaRG (AID 2283466)
Procedure, shortened: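 Differentiated HepaRG cells exposed 48 h in serum-free induction medium to eight half-log concentrations up to 100 uM in 0.5% DMSO, duplicates. Transcript measured by Fluidigm TaqMan qRT-PCR, normalized to ACTB, GAPDH, POLR2A; bidirectional fit versus DMSO.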

[19] = read-out: Peroxisomal acyl-coenzyme A oxidase 1 (ACOX1) gene, ACOX1 (gene 51); assay: LTEA_HepaRG_ACOX1: Life Technologies and Expression Analysis (LTEA) Assay for Peroxisomal acyl-coenzyme A oxidase 1 (ACOX1) gene using HepaRG (AID 2283467)
Procedure, shortened: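 HepaRG cells, plated 48 h then switched to serum-free induction medium, were exposed in duplicate for 48 h to 8-point half-log concentrations up to 100 uM in 0.5% DMSO. ACOX1 mRNA was measured by qRT-PCR, normalized to ACTB/GAPDH/POLR2A, and fitted bidirectionally versus DMSO.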

Measured: AC50

Fatty acid synthase (Homo sapiens), sequence (P49327 whole entry, looked up): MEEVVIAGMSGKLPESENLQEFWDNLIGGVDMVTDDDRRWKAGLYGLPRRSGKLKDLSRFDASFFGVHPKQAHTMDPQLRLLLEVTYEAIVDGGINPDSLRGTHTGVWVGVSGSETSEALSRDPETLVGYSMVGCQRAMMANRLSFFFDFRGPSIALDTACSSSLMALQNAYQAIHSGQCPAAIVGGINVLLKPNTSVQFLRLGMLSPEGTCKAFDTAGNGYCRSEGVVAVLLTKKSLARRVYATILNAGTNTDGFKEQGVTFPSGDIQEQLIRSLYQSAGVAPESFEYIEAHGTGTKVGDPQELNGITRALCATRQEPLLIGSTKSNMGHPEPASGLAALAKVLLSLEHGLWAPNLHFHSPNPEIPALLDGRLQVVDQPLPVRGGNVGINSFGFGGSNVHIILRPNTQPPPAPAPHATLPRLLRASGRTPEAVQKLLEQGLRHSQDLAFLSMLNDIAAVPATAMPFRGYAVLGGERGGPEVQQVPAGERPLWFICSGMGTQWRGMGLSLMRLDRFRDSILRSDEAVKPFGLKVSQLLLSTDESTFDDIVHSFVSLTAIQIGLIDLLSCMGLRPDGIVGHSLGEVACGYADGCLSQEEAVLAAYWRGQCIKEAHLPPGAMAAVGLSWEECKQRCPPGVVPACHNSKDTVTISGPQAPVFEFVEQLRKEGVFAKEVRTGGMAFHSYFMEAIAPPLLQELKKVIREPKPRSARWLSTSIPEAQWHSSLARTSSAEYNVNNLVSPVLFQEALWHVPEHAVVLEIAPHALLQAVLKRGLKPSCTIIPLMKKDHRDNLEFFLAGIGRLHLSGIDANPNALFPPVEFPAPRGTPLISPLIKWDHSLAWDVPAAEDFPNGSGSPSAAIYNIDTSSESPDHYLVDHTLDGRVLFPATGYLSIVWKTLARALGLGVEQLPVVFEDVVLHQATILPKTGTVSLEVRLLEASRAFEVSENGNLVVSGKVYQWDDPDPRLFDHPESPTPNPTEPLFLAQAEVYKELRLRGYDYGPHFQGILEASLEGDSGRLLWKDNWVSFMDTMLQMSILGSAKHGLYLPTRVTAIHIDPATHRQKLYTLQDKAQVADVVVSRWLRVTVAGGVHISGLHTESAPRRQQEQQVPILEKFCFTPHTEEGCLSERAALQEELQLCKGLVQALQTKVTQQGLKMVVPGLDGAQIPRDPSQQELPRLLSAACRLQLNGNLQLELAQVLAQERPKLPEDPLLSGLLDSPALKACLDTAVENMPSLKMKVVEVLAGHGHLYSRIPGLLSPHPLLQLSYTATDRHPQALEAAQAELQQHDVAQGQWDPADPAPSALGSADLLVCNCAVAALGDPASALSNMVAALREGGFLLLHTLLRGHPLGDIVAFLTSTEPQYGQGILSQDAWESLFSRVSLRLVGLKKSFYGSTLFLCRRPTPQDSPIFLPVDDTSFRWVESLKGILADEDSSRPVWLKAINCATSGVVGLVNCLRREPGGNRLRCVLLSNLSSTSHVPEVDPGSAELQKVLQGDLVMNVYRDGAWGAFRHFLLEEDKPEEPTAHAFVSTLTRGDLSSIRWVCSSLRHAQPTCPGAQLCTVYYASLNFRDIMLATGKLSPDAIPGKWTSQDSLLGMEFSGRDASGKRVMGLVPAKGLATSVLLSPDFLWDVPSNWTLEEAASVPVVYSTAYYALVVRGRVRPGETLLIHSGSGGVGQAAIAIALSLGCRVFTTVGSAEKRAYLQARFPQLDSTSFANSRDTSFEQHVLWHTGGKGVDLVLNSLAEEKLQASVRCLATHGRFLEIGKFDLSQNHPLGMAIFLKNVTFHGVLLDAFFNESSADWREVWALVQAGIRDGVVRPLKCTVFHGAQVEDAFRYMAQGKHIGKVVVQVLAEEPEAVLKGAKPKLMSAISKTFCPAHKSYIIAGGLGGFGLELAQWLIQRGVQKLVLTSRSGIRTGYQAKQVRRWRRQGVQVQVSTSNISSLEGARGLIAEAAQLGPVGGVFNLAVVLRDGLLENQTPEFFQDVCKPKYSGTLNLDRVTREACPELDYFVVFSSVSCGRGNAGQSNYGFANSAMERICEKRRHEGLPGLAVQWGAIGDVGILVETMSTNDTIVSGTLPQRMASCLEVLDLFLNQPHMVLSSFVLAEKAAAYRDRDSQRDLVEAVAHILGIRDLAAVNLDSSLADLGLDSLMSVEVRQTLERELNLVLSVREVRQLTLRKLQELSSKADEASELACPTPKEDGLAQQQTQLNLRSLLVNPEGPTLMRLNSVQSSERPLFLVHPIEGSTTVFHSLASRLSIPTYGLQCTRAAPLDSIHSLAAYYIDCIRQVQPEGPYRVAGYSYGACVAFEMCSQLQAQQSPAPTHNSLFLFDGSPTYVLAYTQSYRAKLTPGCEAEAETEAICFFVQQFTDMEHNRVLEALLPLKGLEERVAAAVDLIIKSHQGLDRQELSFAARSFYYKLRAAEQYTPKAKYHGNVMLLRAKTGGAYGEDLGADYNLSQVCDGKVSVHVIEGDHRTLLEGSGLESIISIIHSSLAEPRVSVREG
Broad substrate specificity ATP-binding cassette transporter ABCG2 (Homo sapiens), sequence (Q9UNQ0 whole entry, looked up): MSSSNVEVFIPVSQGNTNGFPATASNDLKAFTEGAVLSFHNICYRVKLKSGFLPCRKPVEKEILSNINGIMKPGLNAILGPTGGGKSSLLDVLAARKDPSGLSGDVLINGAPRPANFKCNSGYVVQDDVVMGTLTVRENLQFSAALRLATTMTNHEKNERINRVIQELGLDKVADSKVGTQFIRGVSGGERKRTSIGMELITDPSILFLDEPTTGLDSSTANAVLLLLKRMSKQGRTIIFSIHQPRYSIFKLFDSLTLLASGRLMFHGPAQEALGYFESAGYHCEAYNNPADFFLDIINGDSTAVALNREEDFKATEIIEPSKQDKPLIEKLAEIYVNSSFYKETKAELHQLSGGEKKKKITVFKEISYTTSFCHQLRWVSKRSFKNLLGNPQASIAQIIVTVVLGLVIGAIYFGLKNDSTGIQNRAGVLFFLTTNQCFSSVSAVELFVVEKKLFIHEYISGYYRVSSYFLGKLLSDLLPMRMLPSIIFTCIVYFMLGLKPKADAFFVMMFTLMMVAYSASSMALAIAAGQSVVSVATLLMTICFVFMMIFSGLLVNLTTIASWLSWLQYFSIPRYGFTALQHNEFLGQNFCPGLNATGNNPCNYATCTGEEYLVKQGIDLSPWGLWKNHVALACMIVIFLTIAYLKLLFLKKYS

O=C(O)c1ccc2c(c1)nc(C(=O)NC1CCN(C3CC3)CC1)n2Cc1cc(-c2ccc(Cl)s2)on1
active: [7] 12 µM
inactive: all other assays above

CC1(C)C(=O)N(Cl)C(=O)N1Cl
active: [7] 50 µM
inactive: all other assays above

CCCCCCCCCCCCCCCCOS(=O)(=O)O
active: [7] 14.9 µM | [15] 41.1 µM
inactive: all other assays above

NC(N)=O
active: [7] 81.8 µM
not listed: [11]
inactive: all other assays above

CCn1nc(C)c2c1C(=O)NCC(c1ccc(O)cc1)=N2
active: [1] 17.1 µM | [7] 40 µM
not listed: [14]
inactive: all other assays above

c1ccc(C(O[C@@H]2CCCN(CCc3ccc4c(c3)OCO4)C2)c2ccccc2)cc1
active: [1] 79.9 µM | [3] 77.7 µM | [4] 50 µM | [5] 69.7 µM | [6] 70 µM | [7] 13.2 µM | [10] 89.2 µM | [11] 10.2 µM | [12] 83.9 µM | [13] 81.1 µM | [15] 76.8 µM | [16] 79.7 µM | [19] 75.9 µM
inactive: [2] | [8] | [9] | [17] | [18]

O=C(O)c1cccc(C(=O)O)c1
active: [7] 50 µM
inactive: all other assays above

c1ccc2c(c1)-c1cccc3c1c-2cc1ccccc13
inactive: [2] | [3] | [10] | [17]
active: [1] 13.7 µM | [4] 5.32 µM | [5] 15.1 µM | [6] 18.4 µM | [7] 0.851 µM | [8] 10.6 µM | [9] 5.04 µM | [12] 15.5 µM | [13] 11.3 µM | [14] 21 µM | [15] 15.1 µM | [16] 13.8 µM | [18] 3.88 µM | [19] 15.9 µM

CCCCCCCC/C=C\CCCCCCCC(=O)OC[C@@H](O)[C@H]1OC[C@H](O)[C@H]1O
not listed: [11] | [14]
inactive: all other assays above

CC(C)CC(C)O (stereo not drawn)
active: [7] 50 µM
not listed: [11] | [14]
inactive: all other assays above

CCCCN1C(=O)[C@@H]([C@H](O)C2CCCCC2)NC(=O)C12CCN(Cc1ccc(Oc3ccc(C(=O)O)cc3)cc1)CC2
inactive: [3] | [10]
active: [1] 1.32 µM | [4] 50 µM | [5] 2.04 µM | [6] 3.54 µM | [7] 2.16 µM | [8] 2.28 µM | [9] 6.4 µM | [12] 2.24 µM | [13] 21.5 µM | [15] 0.849 µM | [16] 2.88 µM | [17] 1.54 µM | [18] 0.672 µM | [19] 2.79 µM

O=S1(=O)CCCO1
not listed: [11] | [14]
inactive: all other assays above

CCCc1ccccc1
not listed: [2] | [14]
inactive: all other assays above

COc1cc(C(C)C)c2c(c1)S(=O)(=O)N(COc1cc(=O)n3cccc(OCCN4CCCCC4)c3n1)C2=O
active: [1] 20.7 µM | [4] 19.4 µM | [5] 19.4 µM | [6] 23 µM | [8] 19.5 µM | [12] 21.3 µM | [15] 17.5 µM | [16] 22.3 µM | [17] 20.9 µM | [19] 19.8 µM
inactive: [3] | [7] | [9] | [10] | [13] | [18]
